These results are taken from PubChem BioAssay AID1347416 (National Center for Advancing Translational Sciences (NCATS), 2020).

In all, about 4,100 compounds went through this assay and about 1,600 (39%) were called active. Not shown: some 25% with an inconclusive outcome. Calls follow the shape of the dose curve; as a rule, active = well fitted inhibition curve with a large enough effect; inconclusive = small, poorly fitted or top-dose-only effect; inactive = no such curve, though single readings can be large or run the other way. Some of the results follow.
Potency is read from the fitted curve at half-maximal effect.

This assay can be described thus: qHTS Validation assay for Inhibitors of Plasmodium falciparum Dd2 growth in vitro. Also: nearly all actives have a fitted effect of over 70% in size. The note with it: P. falciparum Dd2 in RBCs, SYBR Green growth, 72 h; series mostly up to 28.7 µM. From the text: Malaria, a parasitic disease spread to humans through the bite of a Plasmodium infected Anopheles mosquito, continues to be a global health burden affecting millions of people, with an estimated 228 million cases and 405,000 deaths in 2018. Concerns about safety and limitations of current antimalarial treatments strongly emphasize the need to develop new therapeutic options. The scarce number of chemotypes and validated drug targets with efficacy against the liver stage, have hindered development of new antimalarials. To address this, a chemoprophylactic drug discovery effort was conducted through a combined phenotypic high-throughput asexual blood stage and liver stage screen, providing a robust foundation to identify liver-stage active lead chemotypes. Compounds were initially screened against Plasmodium falciparum Dd2 strain parasites using a in vitro SYBRGreen-1 based 72 hr proliferation assay to identify novel chemotypes to advance to liver stage assays. NIH/NCATS Early Translation Branch Assay Submitter (PI): Anton Simeonov Ph.D.
[…] Assay Protocol: PROTOCOL TABLE (as described by Inglese et al., 2007) SEQUENCE No. (e.g., 1, 2, 3, etc.); PARAMETER (e.g., Cells, Incubation, Reagent, etc.); VALUE; DESCRIPTION SEQUENCE, Parameter, Description 1; Reagent; 3 uL complete malaria growth medium, 1536 TC treated Black clear bottom plate 2; Controls; 23 nL positive control artesunate (300 nM final) to column 1; Neutral control DMSO to columns 2-4 3; Compound; 23 nL of compounds in dose response concentration (29 uM to 0.5 nM final) 4; Reagent; 5 uL malaria infected red blood cells (2.5% hematocrit final, 0.3% parasitemia 5; Time; 72 hours at 37C (5% O2, 5% CO2, 90% N2; 95% Rh) 6; Reagent; 2 uL lysis buffer/SYBRGreen-1, 25 sec shake immediately following dispense 7; Time; ~16 hours at 37C (5% O2, 5% CO2, 90% N2; 95% Rh) 8; Detector; EnVision (PerkinElmer) bottom read at 485/14nm excitation and 535/25 nm emission NOTES (numbers refer to sequence above): 1; Complete Malaria Growth Media: 1X RPMI-1640 w/L-glutamine, 5.5g/L Albumax II, 367 uM Hypoxanthine, 25 mM HEPES, 0.25% Sodium Bicarbonate, 35 uM Gentamicin sulfate 2; Controls were added using the Kalypsis Pintool (Wako USA) equipped with 1536 pinhead 3; Compounds were added in a 7-point, titration with a high final concentration of 29 uM by Pintool from seven inter-plate titrations of library plates and two DMSO control plates at the beginning and end (see Yasgar et al., 2008). 4; Red blood cells infected with Plasmodium falciparum Dd2 parasites were used. 6; Lysis buffer: 20 mM Tris-HCl, 10 mM EDTA, 0.16% Saponin, 1.6% Triton-X, 10X SYBR Green. REFERENCE: Inglese J, Shamu CE, Guy RK. 2007. Reporting data from high-throughput screening of small-molecule libraries. Nat Chem Biol. doi:10.1038/nchembio0807-438 Yasgar A, Shinn P, Jadhav A, Auld D, Michael S, Zheng W, Austin CP, Inglese J, Simeonov A. 2008. Compound Management for Quantitative High-Throughput Screening. J Lab Autom 13:79-89. doi:10.1016/j.jala.2007.12.004
In the case of `COCC(=O)NC1CCC12CCN(C(=O)c1ccc(C)nc1)CC2` (stereo not given), the Potency entry is “inactive”. Turning to `C=CCOC(=O)C(C#N)c1nc2ccccc2nc1N1CCC(C(=O)OCC)CC1` (stereo not given), the Potency is 2.37 µM (active). In the case of `CCN(CC)CCCNC(=O)C1CCN(S(=O)(=O)CC)CC1`, the Potency entry was “inactive”. Under `CCN(CC)c1cc(C)c2cc(NC(=O)c3ccc(Br)o3)ccc2n1` stands 6.68 µM (active). For the compound `COc1ccc(C(=O)NC2(C(F)(F)F)C(=O)NC(C)=C2C#N)cc1` (stereo not given), the Potency entry is “inactive”. Under `O=C(c1cnc2n1CCN(CCc1ccccc1)CC2)N1CCC(c2ccccc2)CC1` stands “inactive”.

On to `COc1ccc(C(=O)N[C@@H]2CCC[C@@H]2C(=O)N2CCN(C(=O)c3ccco3)CC2)cn1`, for which the Potency result is “inactive”. Regarding `CC(C)Cc1cc(CNc2nccc(-c3cc(C(=O)O)ccn3)n2)no1`, the Potency entry was “inactive”. `Cc1ccc(-c2cc3c(=O)n(CCNC(=O)c4cc(F)ccc4F)ccn3n2)c(C)c1`: the Potency entry was “inactive”. Under `COc1ccccc1NC(=O)CN1CCN(C2c3ccccc3-c3ccccc32)CC1` stands 15 µM (active).

`COc1ccc(CN2C(=O)COC[C@@H]2[C@H](O)c2ccc(NC(=O)c3ccc(C(C)(C)C)cc3)cc2)cc1`: the Potency is 2.11 µM (active). Under `CC1=C[C@@H](CN2CCCC2)[C@H](C(C)C)C[C@H]1Cc1nnc(-c2ccc([N+](=O)[O-])cc2)o1` stands 3.85 µM (active).

In the case of `Cc1ccc(NC(=O)N2CCC(N3C(=O)C4(CCCCC4)C3c3ccncc3)CC2)cc1C` (stereo not given), the Potency is 7.5 µM (active). In the case of `CCOC(=O)C(C)/C(C)=N/NC(N)=S` (stereo not given), the Potency is 2.66 µM (active). Consider `CC(=O)NCCNC[C@@H]1C=C(C)[C@H](Cc2nnc(-c3ccccc3)o2)C[C@H]1C(C)C`, for which the Potency is 17.2 µM (active).

In the case of `O=C(Nc1ccc2c(N3CCCCC3)ncnc2c1)c1ccc(F)c(F)c1`, the Potency was 4.73 µM (active). The result for `Cc1c(O)c(CN2CCCC2)cc2c1oc(=O)c1ccccc12` reads 2.66 µM (active). For `COc1ccccc1CNC[C@H]1O[C@H](Cc2cc(CN(C)Cc3ccccc3)on2)CC[C@@H]1O`, the Potency is 2.99 µM (active).

Turning to `CN1C(=O)C2(CCN(C(=O)c3ccn(C(C)(C)C)c3)CC2)c2ccccc21`, the Potency entry was “inactive”. With `CCN1CCN(c2nc3c(s2)CN(C(=O)Cc2cccnc2)CC3)CC1`, the Potency result is “inactive”.

In the case of `COc1cccc([S+](=O)([O-])N2CCC3(COc4ccccc4C(=O)N3)C2)c1` (stereo not given), the Potency entry is “inactive”. In the case of `O=C(c1[nH]nc2c1COc1ccccc1-2)N1CCC(Cc2nncn2CC2CC2)CC1`, the Potency entry is “inactive”. The result for `Cc1cc(C)c(S(=O)(=O)n2ccc(-c3ccc(OCCN(C)c4ccccn4)cc3)n2)c(C)c1` reads 7.5 µM (active); that for `Cc1ccc(CN2CCNC(=O)C2CC(=O)N(CC(C)C)CC(C)C)cc1` (stereo not given), “inactive”; that for `CCn1cc(CN2CCCC23CCN(c2cc(C)nc4ccccc24)CC3)c(C)n1`, 4.22 µM (active). Under `CNC(=O)[C@@H]1CN(C(=O)c2c[nH]c3ccccc23)C[C@H]1COC` stands “inactive”. The result for `O=C(NCc1ccccc1)N1CCC2(CC1)CC(N(C(=O)c1ccccc1)C1CC1)CCO2` (stereo not given) reads “inactive”.

On to `CCN(CC)CCN1C(=O)c2ccccc2NC1c1ccc(N(C)C)cc1` (stereo not given), for which the Potency is 4.22 µM (active). On to `COc1ccc(NC(=O)c2c(C)oc3ccc(O)c(CN4CCCCCC4)c23)cc1Cl`, for which the Potency is 1.88 µM (active).

Turning to `COc1cc2nc(N3CCN(c4cc(C)ccc4C)CC3)nc(N)c2cc1OC`, the Potency was 6.68 µM (active). Consider `c1ccc(-[n+]2nc(Nc3cccc4ccccc34)sc2-c2c3ccccc3cc3ccccc23)cc1`, for which the Potency is 5.96 µM (active). Consider `C=CCNC(=S)N1CCN(c2ccc([N+](=O)[O-])cc2)CC1`, for which the Potency is 4.22 µM (active). For `Nc1nc(N)c2cc(Sc3ccc4ccccc4c3)ccc2n1`, the Potency is 1.33 µM (active). Under `CCOC(=O)c1c(C)[nH]c(C)c1S(=O)(=O)N1CCCC(C(=O)N2CCN(c3cc(C)ccc3C)CC2)C1` (stereo not given) stands “inactive”; under `COc1ccccc1C(=O)NCc1nnc2c(-c3nc(C4CC4)no3)cccn12`, “inactive”; under `Cc1ccc(Nc2nnc(SCC(=O)c3ccc(O)cc3O)s2)cc1`, “inactive”. On to `CCOC(=O)N1CCN(C(=O)c2ccccc2-c2ccccc2)CC1`, for which the Potency entry was “inactive”. Under `Cc1cc(NC2CCCCC2)nc(NCc2ccccc2)n1` stands 16.8 µM (active). Regarding `COc1ccc(NC(=O)Cn2cccc2-c2nc(-c3ccc(OC)c(F)c3)no2)cc1`, the Potency is 4.73 µM (active). Take `Cc1ccc(Cl)cc1N1CCN(C(=O)c2ccc3c(c2)N(Cc2ccccc2F)C(=O)c2ccccc2S3(=O)=O)CC1`: the Potency was 5.31 µM (active). Under `CC(C)N(C)Cc1nnnn1CC(=O)N1CCC(O)(c2cccnc2)CC1` stands “inactive”; under `Cc1ccc(S(=O)(=O)NC(=O)Nc2ccc(N(C)C)cc2)cc1`, 1.33 µM (active).

On to `COC(=O)C1=C(C)NC(C)=C(C(=O)OCCCN2CCC(c3ccccc3)(c3ccccc3)CC2)C1c1cccc([N+](=O)[O-])c1` (stereo not given), for which the Potency was 2.99 µM (active). In the case of `CCC(Oc1ccccc1)C(=O)Nc1cc(C(F)(F)F)ccc1N1CCOCC1` (stereo not given), the Potency is 7.5 µM (active). The result for `COc1cccc(-c2cc3c(=O)n(CCNC(=O)COc4ccc(F)cc4)ccn3n2)c1` reads “inactive”.
